# aSyn UTR act: Activators via SNCA 5'UTR binding, MLPCN. alpha-synuclein 5'UTR reporter, activators screen. AID 1814, 2009. 300,000 compounds, 7.1% hits. activity score, % (tested at 7.5 µM), hits read low; in the data active means activity score below about -60%
# * hit, by the source's call. A selection follows.
SMILES,aSyn UTR act
O=C(c1nn2c(C(F)(F)F)cc(-c3cccs3)nc2c1Cl)N1CCCc2ccccc21,78
COc1ccc(OC)c(NC(=O)c2nc(S(=O)(=O)Cc3ccccc3)ncc2Cl)c1,99
Cc1ccc(C)c(NC(=O)c2cc3ccccn3n2)c1,-196*
CNC(=O)c1ccc(-c2ccc(F)cc2)s1,-101*
CC(C)(C)c1ccc(OCc2ccc(C(=O)N/N=C/c3ccc([N+](=O)[O-])cc3)o2)cc1,-138*
CC1CCN(c2ccc(NC(=O)c3cccnc3Cl)cc2)CC1,-69*
c1ccc(-c2noc(-c3ccncc3)n2)nc1,-62*
O=C(Nc1ccc(Cl)cc1)c1ccc(OC2CSC2)cc1,-90*
C=CCSc1nnc(-c2ccc([N+](=O)[O-])cc2)o1,-140*
N/C(=N\OC(=O)c1ccc([N+](=O)[O-])cc1)c1ccc(Br)cc1,-81*
O=[N+]([O-])c1ccc(O)c(-c2cc(C(F)(F)F)nc(-c3ccccc3)n2)c1,90
Cc1cc(OCC(=O)N2CCCCCC2)ccc1[N+](=O)[O-],-148*
Cc1ccc2c(Cl)c(C(=O)Nc3ccc4c(c3)OCO4)sc2c1,-148*
O=C(NC(CSCc1ccccc1)C(=O)N/N=C/c1ccc(O)cc1O)c1ccc([N+](=O)[O-])cc1 (stereo not drawn),84
CCCOc1ccc(-c2c(=O)n(O)c3ccccc3[n+]2[O-])cc1,-176*
COCCNC(=O)c1cc2oc3ccccc3c2n1C,-99*
CCC1(c2ccc(F)cc2)NC(=O)N(CC(=O)Nc2ccc(-c3nc4ccc(C)cc4s3)cc2)C1=O (stereo not drawn),-201*
CS(=O)(=O)NCc1ccc(C(=O)NCCOc2ccccc2)cc1,-120*
Clc1nc2ccccc2cc1/C=N/Nc1nc2ccccc2[nH]1,-97*
O=C(Nc1ccccc1)c1ccn[nH]1,-191*
[O-]/C(=C(\C(=S)Nc1ccccc1F)[n+]1ccccc1)c1ccc(-c2ccccc2)cc1,-71*
Cc1ccc2sc(N(CCCN(C)C)C(=O)c3ccc(S(=O)(=O)N(C)Cc4ccccc4)cc3)nc2c1C,-73*
Cc1ccc(NC(=O)Nc2ccc3c(c2)OCO3)nc1,-193*
Cc1cc(NC(=O)NC(=O)c2ccccc2F)no1,-109*
CC(C)(C)c1ccc(-c2cc(N)n[nH]2)cc1,91
SMILES,aSyn UTR act
COc1ccc(/C=C/c2ccc3c(Br)ccc(O)c3n2)cc1,-151*
CN1C(=O)/C(=C2\SC(N3CCCCCC3)=NC2=O)c2ccccc21,-153*
CC(C)/C=C1\CC/C(=C\c2cccnc2)C1=O,-62*
N=C1C(c2nc(-c3ccc(Cl)cc3)cs2)=C(O)CN1NC(=O)c1ccc(O)cc1,-73*
Cc1ccc(C2=NNC(C(O)C(O)C(O)C(O)CO)S2)cc1 (stereo not drawn),-103*
Cc1ccccc1-c1noc(-c2cccs2)n1,-251*
N=c1oc2c3c4c(cc2cc1C(=O)Nc1ccccc1)CCCN4CCC3,-276*
O=C(OCc1nc2ccccc2s1)c1ccccc1O,-137*
O=C(Nc1nnc(CCc2ccccc2)s1)c1ccccc1,-91*
O=C(CSc1ncnc2ccccc12)c1ccc2c(c1)OCCO2,-346*
N=c1ccn2c(n1)OC1C(O)C(CO)OC12 (stereo not drawn),112
Cc1ccc(-c2cc(C(=O)NCc3cccnc3)no2)cc1,-90*
CN(Cc1cn[nH]c1-c1ccc(-c2ccccc2)cc1)CC1CCOCC1,-93*
CCCN1C(=O)/C(=C2\SC(N3CCCCC3)=NC2=O)c2ccccc21,-159*
Clc1ccc(/C=N/NC2=Nc3cccc4cccc2c34)cc1,-191*
CCOC(=O)c1ccc(Nc2nc(-c3cccnc3)nc3ccccc23)cc1,-103*
Clc1ccccc1OCc1nc(-c2ccc(Br)o2)no1,-83*
COc1cccc2c1C(=O)c1c(O)c3c(c(O)c1C2=O)C[C@@](O)(C(=O)CO)C[C@@H]3O[C@H]1C[C@H](N)[C@@H](O)[C@H](C)O1,109
COc1ccccc1C1=NOC(C)(c2sc(-c3ccc(Cl)cc3)nc2C)C1 (stereo not drawn),-70*
COC(=O)c1ccc(N2OC3(C)C=CC2CC3)cc1 (stereo not drawn),-88*
CCOC(=O)c1c(C)nc2sc(C(=O)Nc3ccccc3)c(N)c2c1-c1ccc(OC)cc1,-191*
c1coc(CNc2nc(-c3ccncc3)cs2)c1,-92*
CCC(C)n1ncn(-c2ccc(N3CCN(c4ccc(O)cc4)CC3)cc2)c1=O (stereo not drawn),73
O=C1Nc2ccccc2S/C1=C/c1cccs1,-68*
COc1ccc(/C=C/C(=O)c2ccc[nH]2)cc1OC,-146*
SMILES,aSyn UTR act
COc1ccc(-c2nsc3c(N4CCN(S(=O)(=O)c5ccccc5F)CC4)ncnc23)cc1,-69*
Cn1cccc1-c1cc(C(=O)N/N=C/c2cc(Br)ccc2O)[nH]n1,71
CCN1CCc2c(sc(NC(=O)c3ccc(S(=O)(=O)N4CCOCC4)cc3)c2C(=O)OC)C1,-71*
Oc1c(Br)cc(Br)cc1/C=N/Nc1ccc(Cl)nn1,97
COc1cc2c(OC(C)=O)c3c(c(-c4ccc5c(c4)OCO5)c2cc1OC)C(=O)OC3,113
Cc1coc(C)c1C(=O)Nc1ccc2ccccc2c1,-162*
CCN(CC)S(=O)(=O)c1ccc2oc(Nc3ccccc3)nc2c1,-129*
Cc1ccc(O)c(NC(=O)c2cc(-c3ccc(F)cc3)on2)c1,-147*
CC(C)(C)c1ccc(NC(=O)CSc2nnc(-c3n[nH]c4ccccc34)o2)cc1,-129*
CC(=Nc1ccccc1)c1sc2ccccc2c1O,-383*
CC[C@H](CO)Nc1nc(Nc2cccc(Cl)c2)c2ncn(C(C)C)c2n1,57
